High-throughput results (PubChem)
NIH3T3 tox: kills NIH 3T3 cells; NIH 3T3 viability, CellTiter-Glo ATP luminescence, 48-72 h; Potency, µM (titrated, usually from 96.7 µM), actives largely listed as inhibitors; 94,000 compounds, 4.3% hits; AID 1345082; also: nearly all actives have a fitted effect of over 55% in size
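NIH 3T3 cells at 400 cells/well received 23 nL of compound by pintool and were incubated 48 or 72 h at 37 °C. Viability was read as ATP-coupled CellTiter-Glo luminescence.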
NPR1 antag: human Npr1 receptor antagonism | Potency, µM (doses to about 46.3 µM), usual class: inhibitors | 76,000 compounds, 1.6% hits | HEK293 hNpr1 GloSensor cGMP, ANP-stimulated luminescence; calls by dose curve; also: nearly all actives have a fitted effect of over 60% in size
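Compound pre-incubated 30 min at room temperature on GloSensor-loaded HEK293 cells stably carrying hNpr1 and the pGS-40F cGMP biosensor. Stimulation uses hNppA at 0.1 nM final; luminescence is taken at baseline and 20 min post-agonist.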
HEK293 tox: kills HEK 293 cells; AID 1345083; HEK 293 viability, ATP luminescence (CellTiter-Glo), 48-72 h; Potency, µM (top dose mostly 115 µM), most hits filed as inhibitors; 94,000 compounds, 6.6% hits; also: nearly all actives have a fitted effect of over 60% in size
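Pintool-delivered compounds were incubated with HEK 293 cells (250 cells/well) at 37 degree Celsius for 48 or 72 hr. ATP-dependent luminescence (CellTiter-Glo) then reported remaining viable cells.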
Luciferase inh: blocks purified firefly luciferase enzyme activity; P08659; purified P. pyralis luciferase, luminescence, biochemical; Potency, µM (doses to about 115 µM), actives largely listed as inhibitors; 76,000 compounds, 2.5% hits; also: nearly all actives have a fitted effect of over 65% in size
Target sequence (P08659 whole entry, looked up): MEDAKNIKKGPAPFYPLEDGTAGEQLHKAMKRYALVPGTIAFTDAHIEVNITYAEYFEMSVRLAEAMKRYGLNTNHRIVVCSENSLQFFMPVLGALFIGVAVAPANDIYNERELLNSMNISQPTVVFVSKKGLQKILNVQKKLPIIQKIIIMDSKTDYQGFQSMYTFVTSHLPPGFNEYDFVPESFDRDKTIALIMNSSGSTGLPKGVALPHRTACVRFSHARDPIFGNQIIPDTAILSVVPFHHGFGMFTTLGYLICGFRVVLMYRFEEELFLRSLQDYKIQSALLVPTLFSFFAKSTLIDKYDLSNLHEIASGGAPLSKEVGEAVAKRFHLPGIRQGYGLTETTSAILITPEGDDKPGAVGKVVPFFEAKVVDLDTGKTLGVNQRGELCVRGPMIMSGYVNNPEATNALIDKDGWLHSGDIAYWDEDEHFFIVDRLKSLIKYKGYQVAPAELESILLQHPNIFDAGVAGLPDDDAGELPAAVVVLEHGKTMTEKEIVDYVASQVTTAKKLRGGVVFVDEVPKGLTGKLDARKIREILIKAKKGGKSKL
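Luminescence read by CCD imager after adding enzyme (10nM final) to wells holding compound, titrated in qHTS. Substrates 10uM each D-luciferin and ATP; buffer 50mM Tris acetate pH 7.5, 10mM Mg acetate, Tween-20, BSA.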
GPT2 inhibitor: inhibitors of human GPT2 alanine aminotransferase; Q8TD30; Recombinant GPT2, coupled pyruvate oxidase/HRP Amplex Red fluorescence; Potency, µM (top dose mostly 57.7 µM), hits mostly inhibitors; 100,000 compounds, 0.25% hits; also: nearly all actives have a fitted effect of over 60% in size
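GPT2 10ng/uL, a-KG 250uM, L-Ala 2mM, HEPES pH7.5 + 0.0001% Tween; 30 min RT. Then Amplex mix (PO/HRP/ThPP), 30 min RT dark, fluorescence. AOA 50uM used as positive control.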
Hits are given with their value; [ ] = remark or other dose. This is a sample that favours compounds with a hit; in the whole collection about 10% have one here. Unless noted, calls follow the shape of the dose curve; as a rule, active = well fitted curve in the direction sought with a large enough effect; inconclusive = small, poorly fitted or top-dose-only effect, or another doubt; inactive = no such curve, though single readings can be large; an effect the other way counts as inactive or inconclusive.

How did COCCNC(=O)c1coc(COc2ccc3c(c2)C(c2ccc(F)cc2)N(C(=O)C(C)C)CC3)n1 (stereo not given) do in these assays?
NIH3T3 tox: inactive; NPR1 antag: inactive; HEK293 tox: 8.9µM; Luciferase inh: inactive; GPT2 inhibitor: inactive

What do the screens show for `Cc1c(-c2ccccc2)[nH]c2c(CNC(=O)CN3C(=O)CNC3=O)cc(Cl)cc12`?
NIH3T3 tox: inconclusive; NPR1 antag: inactive; HEK293 tox: inconclusive; Luciferase inh: 10µM; GPT2 inhibitor: inactive

What do the screens show for `NC(=O)c1cccc2[nH]c([C@H]3CCN(Cc4cccc(Cl)c4)C3)nc12`?
NIH3T3 tox: inconclusive; NPR1 antag: inconclusive; HEK293 tox: 56µM; Luciferase inh: inactive; GPT2 inhibitor: inactive

How did CCOc1ccccc1C1NC(=O)N(CC(=O)Nc2ccc(C)cc2C)C2=C1C(=O)OC2 (stereo not given) do in these assays?
NIH3T3 tox: inactive; NPR1 antag: inactive; HEK293 tox: inactive; Luciferase inh: inactive; GPT2 inhibitor: inactive

What do the screens show for `O=[S+]([O-])(NC1CCN(Cc2cccc(-c3ccc(F)c(F)c3)c2)CC1)c1ccccc1`?
NIH3T3 tox: 20µM; HEK293 tox: 28µM

Results for CNC(=O)c1cc(C2CC2)nc2c1c(C1CCCN1C(=O)c1ccc(Cl)nc1)nn2C (stereo not given) ?
NIH3T3 tox: inactive; HEK293 tox: inactive

How did COc1ccc(C(=O)N2CCC(Oc3ccc(C(=O)N4CCOCC4)cn3)CC2)cc1 do in these assays?
NIH3T3 tox: inactive; NPR1 antag: inactive; HEK293 tox: inconclusive; Luciferase inh: inactive; GPT2 inhibitor: inactive

What do the screens show for `Cc1ccc(-c2cn3c(n2)CO[C@@H](CNC(=O)c2cccnc2)C3)cc1`?
NIH3T3 tox: inactive; NPR1 antag: inactive; HEK293 tox: inactive; Luciferase inh: inconclusive; GPT2 inhibitor: inactive

Results for CC1=C(C(=O)OC(C)C)C(c2ccc(C)cc2)N2C(CC(=O)N3CCCCC3)=CSC2=N1 (stereo not given) ?
NIH3T3 tox: inconclusive; NPR1 antag: inactive; HEK293 tox: inconclusive; Luciferase inh: inactive; GPT2 inhibitor: inactive

How did C[C@H](C(=O)N1Cc2ccccc2CC2(CCN(CC3CCNCC3)CC2)C1)c1ccccc1 do in these assays?
NIH3T3 tox: 14µM; HEK293 tox: inconclusive; GPT2 inhibitor: inactive

What do the screens show for `COc1ccc(-c2noc([C@@H]3Cc4nc[nH]c4CN3C(=O)Nc3ccccc3)n2)cc1`?
NIH3T3 tox: inconclusive; NPR1 antag: inconclusive; HEK293 tox: inconclusive; Luciferase inh: 32µM; GPT2 inhibitor: inactive

How did CCCN1CCC2(Cc3ccccc3CN(C(C)=O)C2)C1 (stereo not given) do in these assays?
NIH3T3 tox: inactive; HEK293 tox: inactive; GPT2 inhibitor: inactive

What do the screens show for `CCN1CCc2[nH]cnc2C12CCN(C(=O)c1cccnc1SC)CC2`?
NIH3T3 tox: inactive; NPR1 antag: inactive; HEK293 tox: inactive; Luciferase inh: inactive; GPT2 inhibitor: inactive[11.5 µM]

How did COc1ccccc1-c1[nH]nc2ncc(-c3cccc(F)c3)nc12 do in these assays?
GPT2 inhibitor: inactive

How did O=C(O)CCC(=O)N[C@H]1CCN2C(=O)c3cc(/C=C/c4ccccc4)ccc3NC(=O)[C@H]12 do in these assays?
NIH3T3 tox: inactive; NPR1 antag: inactive; HEK293 tox: inactive; Luciferase inh: inconclusive; GPT2 inhibitor: inactive

Results for O[C@H]1[C@H](NCc2cccc(C(F)(F)F)c2)[C@@H](c2cccnc2)C[C@H]1O ?
NIH3T3 tox: inactive; NPR1 antag: inactive; HEK293 tox: inactive; Luciferase inh: inactive; GPT2 inhibitor: inactive

How did CCC(=O)N1CCN(c2nc3c(s2)CC(C(=O)Nc2ccc(C(C)C)cc2)CC3)CC1 (stereo not given) do in these assays?
NIH3T3 tox: inconclusive; NPR1 antag: inconclusive; HEK293 tox: 35.5µM; Luciferase inh: inactive; GPT2 inhibitor: inactive
